From PubChem BioAssay (NCI) come the findings set out here.

The panel holds about 79,000 compounds, 15% with a hit somewhere; the sample as a whole holds those more often. Unmarked numbers belong to inactive results. The source made the active and inactive calls. No stated cut-off is given here; in the data, active means growth inhibition above about 70%; inactive means the rest.

One assay is described as follows: NCI Yeast Anticancer Drug Screen. Data for the bub3 strain (AID 167). The settings on record: S. cerevisiae bub3 mutant strain, at 50.0 µM, hits give high values. The gist of the method: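 In this screen, a yeast mutant lacking normal mitotic checkpoint function is challenged with compound. Relative growth versus vehicle gives the inhibition value.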
Take `CCN(CC)CCCOC(c1ccccc1)c1ccc(Cl)cc1` (stereo not given): the growth inhibition is 1.1%.
As for `O=C(/C(=C\C(=O)c1cccs1)c1ccsc1)c1ccc(Br)cc1`, the growth inhibition is 14.5%.
As for `CCCCCCOCC(=O)OC`, the growth inhibition is 9.2%.
Regarding `CC(=O)NC1=C(Sc2ccc(Cl)cc2)C(=O)c2ccccc2C1=O`, the growth inhibition was 19.9%.
As for `CC(=O)OCC1OC(Sc2ccc([N+](=O)[O-])cc2)C(OC(C)=O)C(OC(C)=O)C1OC(C)=O` (stereo not given), the growth inhibition was -1.05%.
For `c1ccc(C23CCCCC2O3)cc1` (stereo not given), the growth inhibition is 12.4%.
In the case of `CCN(CC)C(=S)Nc1ccc(-c2cc3ccc(O)cc3oc2=O)cc1`, the growth inhibition is 18.2%.
`Nc1cccc(C(=O)Nc2ccc3c(O)cc(S(=O)(=O)O)cc3c2)c1`: the growth inhibition is -12.4%.
As for `O=C(CCCC(=O)Nc1cccc([N+](=O)[O-])c1)CC(=O)c1ccc([N+](=O)[O-])cc1`, the growth inhibition was -14.6%.
Turning to `CSc1cc(Cl)c(C)cc1S(=O)(=O)n1cc[nH]c1=O`, the growth inhibition was -3.75%.
On the same count and under the same terms, for `O=C1CN(CCN2CCCCC2)CC(=O)N2Cc3ccccc3CN12` the value was 7.8%; for `COC(=O)NC1(NC(=O)OC)NC(=O)c2cc(OC)c(OC)c(OC)c2N1`, -12.3%.
As to `Cc1cccc(C(=O)NC(C)C)c1`, the growth inhibition was -4.95%.
For the compound `Cc1ccc(S(=O)(=O)OC2CCCCCC2c2ccccc2)cc1` (stereo not given), the growth inhibition was -2.75%.
The same measure, in the same setting: for `c1ccc2c(c1)CCCC(N1CCOCC1)C2` (stereo not given) the value was -24.3%; for `CCOC(=O)CSC(=O)NCCCl`, 17.6%; for `COc1ccc(C(=O)/C(Br)=C\C(=O)O)cc1`, 23.9%.
For the compound `CCc1nc(N)nc(N)c1-c1ccc(Cl)c([N+](=O)[O-])c1`, the growth inhibition is -31.1%.
Turning to `COc1ccc(C2CC(c3cc(C)ccc3O)=NC(N)=N2)cc1` (stereo not given), the growth inhibition is 13.4%.
For the compound `CCOC(=O)Cc1csc2[n+]1C(=O)/C(=C/c1cccc(OC)c1O)S2`, the growth inhibition is 13.3%.
As to `COc1ccc(CCN2C(=O)C(=O)N(c3ccc([N+](=O)[O-])cc3)C2=O)cc1OC`, the growth inhibition was 0.95%.
The same measure, in the same setting: for `CC1(c2cccc[n+]2Cc2ccccc2S(=O)(=O)[O-])OCCO1` the value was -3.95%; for `O=c1[nH]nc(SCc2ccccc2)c(=O)n1C(c1ccccc1)c1ccccc1`, 8.05%.
For `COc1cc(C(=O)O)ccc1OC(C)=O`, the growth inhibition is -6.6%.
Turning to `O=C1C=C(c2ccccc2)C(O)(c2ccccc2)/C1=C/C=C/c1ccccc1` (stereo not given), the growth inhibition is -5.2%.
The same measure, in the same setting: as for `Cc1onc(-c2c(F)cccc2Cl)c1C(=O)Nc1cc2cc([N+](=O)[O-])ccc2oc1=O`, the figure is 2.8%.
On the same count and under the same terms, as for `C=CCSc1nc2ccc(NCn3c(=S)sc4ccccc43)cc2s1`, the figure is 41.9%; as for `Nc1nc(Cl)nc(Nc2ccc(-c3cc4ccc(-c5ncc[nH]5)cc4[nH]3)cc2)n1`, -3.6%.
As for `CC(Br)C1=CC(c2ccccc2)(c2ccccc2)c2ccccc21` (stereo not given), the growth inhibition was 97.3% (active).
On to `COc1cccc(NC(=S)NC(=O)c2ccccc2)c1`, for which the growth inhibition was 95.6% (active).
Regarding `Cc1ccc(C(=O)N2CCCCC2)cc1N=NN(C)C`, the growth inhibition is -17.6%.
For the compound `COC(=O)CC1(C(=O)OC)OC(=O)c2ccccc2N1C` (stereo not given), the growth inhibition is -8.35%.
In the case of `COc1cc(O)c(Cc2ccccc2O)c(O)c1C(=O)CCc1ccccc1`, the growth inhibition is -35.9%.
With `Cc1ccccc1-c1nc2c([nH]1)c(=O)n(C)c(=O)n2C`, the growth inhibition is 0.25%.
On to `ClC(c1ccccc1)c1cccc2ccccc12` (stereo not given), for which the growth inhibition is 11.8%.
With `O=S1(=O)OC(c2ccc(O)cc2)(c2ccc(O)cc2)c2ccccc21`, the growth inhibition is -11.9%.
As for `CCCSS[C@H]1NC(=O)[C@H]1NC(=O)COc1ccccc1`, the growth inhibition is 19.1%.
As for `Cc1cc(N(CCC#N)CCC#N)ccc1N=Nc1ccccc1[N+](=O)[O-]`, the growth inhibition was -32%.
With `CC(C)(NC(=O)c1cc(Cl)c2ccccc2c1O)C(=O)O`, the growth inhibition is 8.6%.
Still for that read-out and setting: for `CN1C(C(=O)Nc2ccccn2)=C(O)c2ccccc2S1(=O)=O` the value was -1.75%.

The next assay can be described thus: NCI Yeast Anticancer Drug Screen. Data for the mlh1 rad18 strain (AID 175). The settings on record: S. cerevisiae mlh1 rad18 strain growth inhibition; at 50.0 µM; hits give high values. In outline: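 Steps: expose repair-defective yeast to compound; measure growth; express inhibition against vehicle-treated controls.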
With `CCN(CC)CCCOC(c1ccccc1)c1ccc(Cl)cc1` (stereo not given), the growth inhibition is 26.1%.
For the compound `O=C(/C(=C\C(=O)c1cccs1)c1ccsc1)c1ccc(Br)cc1`, the growth inhibition is -17.3%.
On to `CCCCCCOCC(=O)OC`, for which the growth inhibition is -2.85%.
In the case of `CC(=O)NC1=C(Sc2ccc(Cl)cc2)C(=O)c2ccccc2C1=O`, the growth inhibition is 33.2%.
As for `CC(=O)OCC1OC(Sc2ccc([N+](=O)[O-])cc2)C(OC(C)=O)C(OC(C)=O)C1OC(C)=O` (stereo not given), the growth inhibition is 17.9%.
Turning to `c1ccc(C23CCCCC2O3)cc1` (stereo not given), the growth inhibition is 4.85%.
On the same count and under the same terms, for `CCN(CC)C(=S)Nc1ccc(-c2cc3ccc(O)cc3oc2=O)cc1` the value was 6.15%; for `Nc1cccc(C(=O)Nc2ccc3c(O)cc(S(=O)(=O)O)cc3c2)c1`, 7.05%.
As for `O=C(CCCC(=O)Nc1cccc([N+](=O)[O-])c1)CC(=O)c1ccc([N+](=O)[O-])cc1`, the growth inhibition is 8%.
`CSc1cc(Cl)c(C)cc1S(=O)(=O)n1cc[nH]c1=O`: the growth inhibition was 17.1%.
As to `O=C1CN(CCN2CCCCC2)CC(=O)N2Cc3ccccc3CN12`, the growth inhibition was 14.2%.
Turning to `COC(=O)NC1(NC(=O)OC)NC(=O)c2cc(OC)c(OC)c(OC)c2N1`, the growth inhibition was 3.85%.
With `Cc1cccc(C(=O)NC(C)C)c1`, the growth inhibition was -19.6%.
Consider `Cc1ccc(S(=O)(=O)OC2CCCCCC2c2ccccc2)cc1` (stereo not given), for which the growth inhibition was -3.55%.
Turning to `c1ccc2c(c1)CCCC(N1CCOCC1)C2` (stereo not given), the growth inhibition was 15.9%.
With `CCOC(=O)CSC(=O)NCCCl`, the growth inhibition is 9.1%.
Turning to `COc1ccc(C(=O)/C(Br)=C\C(=O)O)cc1`, the growth inhibition was 7%.
Turning to `CCc1nc(N)nc(N)c1-c1ccc(Cl)c([N+](=O)[O-])c1`, the growth inhibition is -13.6%.
As for `COc1ccc(C2CC(c3cc(C)ccc3O)=NC(N)=N2)cc1` (stereo not given), the growth inhibition is 23.4%.
Regarding `CCOC(=O)Cc1csc2[n+]1C(=O)/C(=C/c1cccc(OC)c1O)S2`, the growth inhibition is 38.2%.
As to `COc1ccc(CCN2C(=O)C(=O)N(c3ccc([N+](=O)[O-])cc3)C2=O)cc1OC`, the growth inhibition was 8.55%.
For `CC1(c2cccc[n+]2Cc2ccccc2S(=O)(=O)[O-])OCCO1`, the growth inhibition was -21.6%.
With `O=c1[nH]nc(SCc2ccccc2)c(=O)n1C(c1ccccc1)c1ccccc1`, the growth inhibition is 5.3%.
Turning to `COc1cc(C(=O)O)ccc1OC(C)=O`, the growth inhibition is 1.35%.
`O=C1C=C(c2ccccc2)C(O)(c2ccccc2)/C1=C/C=C/c1ccccc1` (stereo not given): the growth inhibition is -8.35%.
For the compound `Cc1onc(-c2c(F)cccc2Cl)c1C(=O)Nc1cc2cc([N+](=O)[O-])ccc2oc1=O`, the growth inhibition was 12.5%.
For `C=CCSc1nc2ccc(NCn3c(=S)sc4ccccc43)cc2s1`, the growth inhibition was 56.7%.
On to `Nc1nc(Cl)nc(Nc2ccc(-c3cc4ccc(-c5ncc[nH]5)cc4[nH]3)cc2)n1`, for which the growth inhibition was 62.6%.
For the compound `CC(Br)C1=CC(c2ccccc2)(c2ccccc2)c2ccccc21` (stereo not given), the growth inhibition is 96.7% (active).
The same measure, in the same setting: as for `COc1cccc(NC(=S)NC(=O)c2ccccc2)c1`, the figure is 45.7%; as for `Cc1ccc(C(=O)N2CCCCC2)cc1N=NN(C)C`, -21.1%.
Regarding `COC(=O)CC1(C(=O)OC)OC(=O)c2ccccc2N1C` (stereo not given), the growth inhibition was 12.3%.
For `COc1cc(O)c(Cc2ccccc2O)c(O)c1C(=O)CCc1ccccc1`, the growth inhibition was -7.9%.
On to `Cc1ccccc1-c1nc2c([nH]1)c(=O)n(C)c(=O)n2C`, for which the growth inhibition was 2.75%.
Take `ClC(c1ccccc1)c1cccc2ccccc12` (stereo not given): the growth inhibition is 41.6%.
In the case of `O=S1(=O)OC(c2ccc(O)cc2)(c2ccc(O)cc2)c2ccccc21`, the growth inhibition is 18.6%.
Consider `CCCSS[C@H]1NC(=O)[C@H]1NC(=O)COc1ccccc1`, for which the growth inhibition is -3.6%.
In the case of `Cc1cc(N(CCC#N)CCC#N)ccc1N=Nc1ccccc1[N+](=O)[O-]`, the growth inhibition was -24.1%.
With `CC(C)(NC(=O)c1cc(Cl)c2ccccc2c1O)C(=O)O`, the growth inhibition is 17.7%.
On the same count and under the same terms, for `CN1C(C(=O)Nc2ccccn2)=C(O)c2ccccc2S1(=O)=O` the value was 8.25%.
